High-throughput results as filed in PubChem BioAssay.
The list is not random: actives were taken first. Their share in the collection is about 2.4%.
D2 antag – antagonists of human D2 dopamine receptor; AID 485344; actives 2% (n = 340,000); HEK293 TREx D2 cells, calcium flux, dopamine EC80; P14416; inhibition, % at 10 µM; in the data active = inhibition above about 30%; inactive = below that, where a call was filed
Target sequence (P14416 whole entry, looked up): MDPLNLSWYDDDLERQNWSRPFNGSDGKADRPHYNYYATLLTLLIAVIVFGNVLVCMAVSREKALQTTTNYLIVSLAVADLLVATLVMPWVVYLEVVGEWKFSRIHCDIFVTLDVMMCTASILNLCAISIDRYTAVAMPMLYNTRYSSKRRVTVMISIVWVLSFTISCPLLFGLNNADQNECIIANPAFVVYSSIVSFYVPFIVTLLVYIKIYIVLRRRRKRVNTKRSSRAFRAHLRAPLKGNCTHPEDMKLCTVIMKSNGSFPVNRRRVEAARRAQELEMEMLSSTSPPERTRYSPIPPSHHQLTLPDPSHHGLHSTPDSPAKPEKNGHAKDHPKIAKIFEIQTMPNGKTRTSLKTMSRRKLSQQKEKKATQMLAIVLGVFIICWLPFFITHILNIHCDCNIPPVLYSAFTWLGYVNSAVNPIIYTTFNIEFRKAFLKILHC
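Overnight-induced (tetracycline, 30 C) HEK293 T-REx cells carrying force-coupled D2 receive a no-wash calcium dye, then compound, then EC80 dopamine at 180 s; signals are read kinetically throughout.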
D2 ag-1 – agonists of human D2 dopamine receptor (beta-arrestin); actives 0.084% (n = 360,000); activation, % (no concentration beside the values); P14416; DiscoveRx PathHunter D2 beta-arrestin, luminescence, 90 min; 100% = 57 uM dopamine signal; in the data active = activation above about 40%; inconclusive = between about 15% and that limit
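DiscoveRx PathHunter D2 beta-arrestin cells (2,100/well) attached overnight, then compound-stimulated 90 min at 37 C in HBSS/10 mM HEPES/0.1% Tween-20 buffer; beta-galactosidase complementation read by luminescence after 1 h at ambient temperature. Dopamine 57 uM final (EC100) as control.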
D2 PAM-1 – positive allosteric modulators of human D2 dopamine receptor. HEK293 T-REx D2, calcium flux, EC20 dopamine potentiation. potentiation, % at 10 µM. actives 0.34% (n = 340,000);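 active = potentiation over 3 SD above the plate norm, cut at about 30% in these data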
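Primary screen. Calcium kinetics in induced HEK293 T-REx D2 cells: compound pre-addition 180 s, EC20 dopamine, 180 s more.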
D2 ag-2 – D2 dopamine receptor (human) agonism; P14416; HEK293 T-REx D2 cells, calcium flux agonist mode; activation, % at 2 µM; actives 0.53% (n = 340,000); AID 485358;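 active = activation over 3 SD above normal in the single-dose calcium agonist read, cut at about 30% in these data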
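Agonism scored from kinetic calcium signal (1 read/sec, 180 s) following compound pin transfer, after a 10 s baseline. Cells: HEK293 Trex line expressing inducible D2 receptor coupled to calcium, dye-loaded after overnight culture at 30 C.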
D2 PAM-2 – human D2 receptor positive allosteric modulation; P14416; DiscoveRx D2 beta-arrestin cells, luminescence, 90 min; 100% = 57 uM dopamine signal; potentiation, % (no concentration beside the values); actives 0.23% (n = 360,000); AID 624464; in the data active = potentiation above about 50%; inconclusive = mostly about 30% to 49%
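D2 cells co-treated with compound plus 50 nM dopamine (EC20) for 90 min at 37 deg C to detect potentiation. Beta-arrestin recruitment was read as enzyme-fragment luminescence after 1 h at ambient temperature. Full response was set by 57 uM dopamine.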
D3 arrestin ag – D3 receptor agonism confirmed, beta-arrestin readout | shares compounds with D2 ag-2 | Potency, µM (titrated, usually from 76.9 µM), hits mostly activators | DiscoveRx D3 beta-arrestin cells, luminescence, 90 min | actives 4% (n = 2,300); also: nearly all actives have a fitted effect of over 70% in size
D2 ag-3 – counter-screen for D3 agonists: human D2 dopamine receptor agonism; shares compounds with D2 ag-2; DiscoveRx PathHunter D2 beta-arrestin, luminescence, 90 min; response scale: percent relative to full dopamine signal; Potency, µM (highest dose often 76.9 µM), actives largely listed as activators; actives 5.9% (n = 2,300); AID 720507; also: nearly all actives have a fitted effect of over 70% in size
Of the large screens only hits and unclear results are named; the others gave an inactive call (follow-up assays come after a bar, where shown). Unless noted, calls follow the shape of the dose curve; as a rule, active = well fitted activation curve with a large enough effect; inconclusive = small, poorly fitted or top-dose-only effect; inactive = flat fitted curve, though single readings scatter.

c1ccc(CCNCC2COc3ccccc3O2)cc1 (configuration not stated)	D2 ag-2 32 | D3 arrestin ag inactive | D2 ag-3 inactive
CC(C)CCn1c(=O)c2sccc2n2c(CCCC(=O)NCc3ccc(F)cc3)nnc12	none (no result: D2 antag, D2 ag-1, D2 PAM-2)
CN(C)S(=O)(=O)c1cccc(CNCC2COc3ccccc3O2)c1 (configuration not stated)	D2 antag 106, D2 ag-2 77 | D3 arrestin ag inconclusive | D2 ag-3 inactive
COc1ccc(CN2CCN(C(=O)c3ccco3)CC2)cc1OCc1ccccc1	D2 antag 71, D2 ag-1 inconclusive, D2 ag-2 83 | D3 arrestin ag inconclusive | D2 ag-3 18µM
CCOC(=O)C1CCCN(S(=O)(=O)c2csc(C(N)=O)c2)C1 (configuration not stated)	none (no result: D2 antag, D2 ag-1, D2 PAM-2)
CCOC(=O)c1c(C)c(C(=O)NCCCN2CCCC2=O)c(C)n1CC	D2 ag-2 62 | D3 arrestin ag inactive | D2 ag-3 inactive
CC(=O)c1cccc(OCC(O)CNCCc2ccc(Cl)cc2)c1 (configuration not stated)	none
COC(=O)c1cc(CN2CCN(c3ccccc3)CC2)ccc1O	none | D3 arrestin ag inactive | D2 ag-3 inactive
Cc1ccc(Cn2nnc3c(=O)[nH]c(C4CCCN(S(=O)(=O)c5ccc(F)cc5)C4)nc32)cc1 (configuration not stated)	none (no result: D2 PAM-1)
COc1ccc2c(c1)c1c(c(=O)n(Cc3ccccc3)c(=O)n1CC(=O)Nc1ccc(C)cc1C)n2C	none (no result: D2 antag, D2 ag-1, D2 PAM-2)
COc1ccc(OC)c(NC2=C(c3ccccc3)C(=O)c3ccccc32)c1	none (no result: D2 antag, D2 ag-1, D2 PAM-2)
OCC[C@H]1C[C@@H](O)[C@H](O)[C@]2(OCc3ccccc32)O1	none | D3 arrestin ag inactive | D2 ag-3 inactive
Cc1ccc(C)c(N2CCN(S(=O)(=O)c3cn(C)c(C)n3)CC2)c1	none (no result: D2 antag, D2 ag-1, D2 PAM-2)
Cc1cc(C)c(NC(=O)Cn2cnc3c(oc4ccccc43)c2=O)c(C)c1	none | D3 arrestin ag inactive | D2 ag-3 inactive
COCCN(C(=O)C1=COCCO1)c1c(N)n(CC(C)C)c(=O)[nH]c1=O	none | D3 arrestin ag inactive | D2 ag-3 inactive
COc1ccc(-c2nn(CC(=O)Nc3ccc(Cl)c(Cl)c3)c(=O)c3ccccc23)cc1	D2 ag-2 53.6 | D3 arrestin ag inactive | D2 ag-3 inactive
COc1cc(CN2CCN(c3ncccn3)CC2)cc(OC)c1	D2 antag 86.7, D2 ag-1 56.3, D2 ag-2 88.2 | D3 arrestin ag inconclusive | D2 ag-3 2.82µM
O=C(CN1C(=O)COc2ccccc21)NCCCN1CCN(Cc2ccccc2)CC1	none
CCCCNCCOCCOc1ccc(C)cc1[N+](=O)[O-]	none
COc1ccc(C(=O)/C=C/c2cc(OC)c(O)c(OC)c2)c(F)c1	D2 antag 33 | D3 arrestin ag inactive | D2 ag-3 inactive
COc1cc(NC(=O)COCc2cc(-c3ccc(F)cc3)on2)cc(OC)c1OC	none (no result: D2 antag, D2 ag-1, D2 PAM-2)
CCC(C(=O)Nc1cc(C(F)(F)F)ccc1Cl)n1nc(C)c2sc3ccccc3c2c1=O (configuration not stated)	none (no result: D2 antag, D2 ag-1, D2 PAM-2)
Cc1cc(C)cc(NC(=O)CCN2C(=O)c3ccccc3Sc3ncccc32)c1	none (no result: D2 antag, D2 ag-1, D2 PAM-2)
CCCCNCCOc1ccccc1-c1ccccc1	D2 antag 69 | D3 arrestin ag inactive | D2 ag-3 inactive
CC(C)[C@H](Nc1ccc(S(=O)(=O)N2CCOCC2)cc1[N+](=O)[O-])C(=O)OCC(N)=O	none
CC(C)c1ccc2oc(-c3ccc(Cl)c(NC(=O)c4cccs4)c3)nc2c1	none (no result: D2 antag, D2 ag-1, D2 PAM-2)
O=C(c1ccco1)N1CCN(Cc2ccc(F)cc2Cl)CC1	D2 antag 58, D2 ag-1 inconclusive, D2 ag-2 79 | D3 arrestin ag inactive | D2 ag-3 inconclusive
